According to PubChem BioAssay AID1159580 (chemical genetic matrix, 2015):
About 2,000 (36%) of roughly 5,500 compounds were called active. Another 18% or so got no clear call; they are omitted. Cut-off read from the data, not from the text of the source: active = normalized growth mostly below about 0.91 (no sharp cut-off); inconclusive = no clear call, values can overlap the other calls; inactive = mostly above about 0.92. This is one part of the list.

Assay: chemical genetic growth profiling, strain panel (AID 1159580);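 note: tested at 20 µM; growth read once vehicle control cultures reached saturation at 30 °C; 1 = growth at the plate median or of vehicle wells; lower values mean less growth of the strain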
Settings: S. cerevisiae deletion strains, growth OD

Measured: normalized growth

NC1CCN(O)C1=O (stereo not given)
inactive: locus YAL013W, strain DEP1, active compounds read low 1.02 | locus YAL040C, strain CLN3, active compounds read low 1.02 | locus YCL061C, strain MRC1 (second series), active compounds read low 1.02 | locus YDR363W, strain ESC2, active compounds read low 0.986 | locus YER002W, strain NOP16, active compounds read low 1.01 | locus YGR078C, strain PAC10, active compounds read low 1.02 | locus YNL175C, strain NOP13, active compounds read low 1.01 | locus YNL197C, strain WHI3, active compounds read low 0.997 | locus YNL224C, strain SQS1, active compounds read low 1.02 | locus YOR083W, strain WHI5 (second series), active compounds read low 0.985
